This is part of a sample that, as a whole, favours compounds with a hit. Of some 83,000 tested, about 20% had one in any assay.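 Testing used 96-well plates and a 48-hour single-concentration exposure. Example: -40 means 40% of the starting cells died.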 The source made the active and inactive calls. The calls were made as follows: active = growth percent below 10; inactive = the rest.
Columns and labels:
Assay in all cases: NCI-60 one-dose screen, 48 h (100 = growth as untreated, 0 = no growth, -100 = all killed)
Settings in all cases: 10 µM unless noted
SK-MEL-2 melanoma = test system: SK-MEL-2 melanoma
EKVX NSCLC = test system: EKVX NSCLC
SN12C renal = test system: SN12C renal
UO-31 renal = test system: UO-31 renal
TK-10 renal = test system: TK-10 renal
ACHN renal = test system: ACHN renal
CAKI-1 renal = test system: CAKI-1 renal
A498 renal = test system: A498 renal
CCRF-CEM leukemia = test system: CCRF-CEM leukemia
MOLT-4 leukemia = test system: MOLT-4 leukemia
SR leukemia = test system: SR leukemia
RPMI-8226 leukemia = test system: RPMI-8226 leukemia
OVCAR-8 ovarian = test system: OVCAR-8 ovarian
OVCAR-5 ovarian = test system: OVCAR-5 ovarian
OVCAR-4 ovarian = test system: OVCAR-4 ovarian
SK-OV-3 ovarian = test system: SK-OV-3 ovarian
IGROV1 ovarian = test system: IGROV1 ovarian
OVCAR-3 ovarian = test system: OVCAR-3 ovarian
HS 578T breast = test system: HS 578T breast
NCI/ADR-RES ovarian = test system: NCI/ADR-RES ovarian

Measured: growth

Cn1cc(-c2nonc2-c2c[nH]c3ccc(F)cc23)c2cc(Br)ccc21
inactive: SK-MEL-2 melanoma 71.5% | EKVX NSCLC 37.6% | SN12C renal 63.7% | UO-31 renal 30.4% | TK-10 renal 57% | ACHN renal 38.4% | CAKI-1 renal 25.3% | A498 renal 44.8% | CCRF-CEM leukemia 40.7% | MOLT-4 leukemia 32.1% | SR leukemia 27% | RPMI-8226 leukemia 46% | OVCAR-8 ovarian 40.5% | OVCAR-5 ovarian 58.7% | OVCAR-4 ovarian 43.8% | SK-OV-3 ovarian 64.4% | IGROV1 ovarian 64% | OVCAR-3 ovarian 60.3% | HS 578T breast 63.2% | NCI/ADR-RES ovarian 42.1%

COc1ccc(/C=C/C(=O)c2ccc(NC(=O)CSc3nnc(-c4cc(-c5ccccc5)nc5ccccc45)n3-c3ccccc3)cc2)cc1
inactive: SK-MEL-2 melanoma 107% | EKVX NSCLC 98% | SN12C renal 92.7% | UO-31 renal 100% | TK-10 renal 112% | ACHN renal 95.7% | CAKI-1 renal 90% | A498 renal 85.3% | CCRF-CEM leukemia 88.3% | MOLT-4 leukemia 80.2% | SR leukemia 79.7% | RPMI-8226 leukemia 96.6% | OVCAR-8 ovarian 93.5% | OVCAR-5 ovarian 93.4% | OVCAR-4 ovarian 96% | SK-OV-3 ovarian 109% | IGROV1 ovarian 111% | OVCAR-3 ovarian 102% | HS 578T breast 93.1% | NCI/ADR-RES ovarian 97.1%

COc1ccc(Nc2ncccc2NC(=O)c2cn(Cc3cccc(Oc4ccccc4)c3)nn2)cc1OC
inactive: SK-MEL-2 melanoma 95.1% | EKVX NSCLC 68% | SN12C renal 81.1% | UO-31 renal 54.4% | TK-10 renal 96.5% | ACHN renal 93.9% | CAKI-1 renal 82% | A498 renal 69.6% | CCRF-CEM leukemia 74.7% | MOLT-4 leukemia 48.1% | SR leukemia 34.9% | RPMI-8226 leukemia 73.2% | OVCAR-8 ovarian 90.8% | OVCAR-5 ovarian 111% | OVCAR-4 ovarian 68.2% | SK-OV-3 ovarian 93.5% | IGROV1 ovarian 89.5% | OVCAR-3 ovarian 73.3% | HS 578T breast 72.9% | NCI/ADR-RES ovarian 77%

COc1ccc(C(C)=O)cc1S(N)(=O)=O
inactive: SK-MEL-2 melanoma 87.9% | EKVX NSCLC 106% | SN12C renal 101% | UO-31 renal 90.7% | TK-10 renal 81.4% | ACHN renal 102% | CAKI-1 renal 93.8% | A498 renal 101% | CCRF-CEM leukemia 96.8% | MOLT-4 leukemia 86.4% | SR leukemia 104% | RPMI-8226 leukemia 98.9% | OVCAR-8 ovarian 96.6% | OVCAR-5 ovarian 102% | OVCAR-4 ovarian 101% | SK-OV-3 ovarian 115% | IGROV1 ovarian 108% | OVCAR-3 ovarian 108% | HS 578T breast 91.6% | NCI/ADR-RES ovarian 98.1%

C/C(=C(/c1ccc(Cl)cc1)c1ccc(OCCCN(C)C)cc1)c1ccc(Cl)cc1
inactive: SK-MEL-2 melanoma 98.5% | EKVX NSCLC 98.4% | SN12C renal 93.9% | UO-31 renal 72.7% | TK-10 renal 103% | ACHN renal 104% | CAKI-1 renal 87.3% | A498 renal 94.8% | CCRF-CEM leukemia 73.3% | MOLT-4 leukemia 71.7% | RPMI-8226 leukemia 55.6% | OVCAR-8 ovarian 96.1% | OVCAR-5 ovarian 101% | OVCAR-4 ovarian 104% | SK-OV-3 ovarian 120% | IGROV1 ovarian 85.7% | OVCAR-3 ovarian 86.3% | HS 578T breast 87.1% | NCI/ADR-RES ovarian 97.7%
active: SR leukemia -2.36%

O=C(CBr)CN1C(=O)c2ccccc2C1=O
inactive: SK-MEL-2 melanoma 108% | EKVX NSCLC 107% | SN12C renal 109% | UO-31 renal 88.8% | TK-10 renal 100% | ACHN renal 104% | CAKI-1 renal 98.6% | A498 renal 88.2% | CCRF-CEM leukemia 111% | MOLT-4 leukemia 104% | SR leukemia 98.9% | RPMI-8226 leukemia 112% | OVCAR-8 ovarian 103% | OVCAR-5 ovarian 97.4% | OVCAR-4 ovarian 103% | SK-OV-3 ovarian 99.7% | IGROV1 ovarian 103% | OVCAR-3 ovarian 102% | HS 578T breast 105% | NCI/ADR-RES ovarian 105%

CC1(C)CC2=C3C=C[C@@H]4[C@@]5(C)CC[C@H](O)C(C)(C)[C@@H]5CC[C@@]4(C)[C@]3(C)CC[C@@]2(C(=O)O)CC1=O
inactive: SK-MEL-2 melanoma 37.1% | EKVX NSCLC 61.4% | SN12C renal 54.4% | UO-31 renal 16.5% | TK-10 renal 33.5% | ACHN renal 13% | CAKI-1 renal 28.2% | A498 renal 57% | CCRF-CEM leukemia 25.2% | MOLT-4 leukemia 44.2% | SR leukemia 50.5% | OVCAR-8 ovarian 62.6% | OVCAR-5 ovarian 99.5% | OVCAR-4 ovarian 38% | SK-OV-3 ovarian 75.9% | IGROV1 ovarian 35.3% | OVCAR-3 ovarian 22.2% | HS 578T breast 73% | NCI/ADR-RES ovarian 61.2%
active: RPMI-8226 leukemia 4.49%

O=C1/C(=C/c2ccccc2)CN(C(=O)c2cccnc2)C/C1=C\c1ccccc1
inactive: SK-MEL-2 melanoma 89.6% | EKVX NSCLC 30.2% | TK-10 renal 20.7% | A498 renal 65.3% | OVCAR-8 ovarian 12.4% | OVCAR-5 ovarian 10.8% | OVCAR-4 ovarian 43.8% | SK-OV-3 ovarian 40.2% | HS 578T breast 21.4% | NCI/ADR-RES ovarian 18.7%
active: SN12C renal 6.72% | UO-31 renal -54.5% | ACHN renal -15.7% | CAKI-1 renal 5.87% | CCRF-CEM leukemia -15% | MOLT-4 leukemia 0.998% | SR leukemia 4.69% | RPMI-8226 leukemia -19.6% | IGROV1 ovarian 2.89% | OVCAR-3 ovarian -16.2%

S=c1[nH]c2cc(Cl)ccc2o1
active: CCRF-CEM leukemia -43.2%
inactive: SK-MEL-2 melanoma 98.6% | EKVX NSCLC 99.3% | SN12C renal 100% | UO-31 renal 87.9% | TK-10 renal 94.6% | ACHN renal 98.7% | CAKI-1 renal 97.8% | A498 renal 91.8% | MOLT-4 leukemia 63.1% | SR leukemia 48.5% | RPMI-8226 leukemia 81.5% | OVCAR-8 ovarian 115% | OVCAR-5 ovarian 92.5% | OVCAR-4 ovarian 103% | SK-OV-3 ovarian 108% | IGROV1 ovarian 118% | OVCAR-3 ovarian 114% | HS 578T breast 88.6% | NCI/ADR-RES ovarian 106%

O=C(Nc1nc(C(=O)N2CCN(C(c3ccccc3)c3ccccc3)CC2)cs1)c1ccc(NC2CCCCC2)c([N+](=O)[O-])c1
inactive: SK-MEL-2 melanoma 104% | EKVX NSCLC 77.9% | SN12C renal 85.6% | UO-31 renal 66.1% | TK-10 renal 100% | ACHN renal 86.6% | CAKI-1 renal 78.4% | A498 renal 87.6% | CCRF-CEM leukemia 95% | MOLT-4 leukemia 77.9% | SR leukemia 90.2% | RPMI-8226 leukemia 64.2% | OVCAR-8 ovarian 80.4% | OVCAR-5 ovarian 89.2% | OVCAR-4 ovarian 68.9% | SK-OV-3 ovarian 89.8% | IGROV1 ovarian 79.6% | OVCAR-3 ovarian 92.2% | HS 578T breast 90.2% | NCI/ADR-RES ovarian 77%

C#CC#CC#CC#CC#CC#CC#CC#CC[C@H]1OC[C@H](COC(=O)O[C@@H](C(=O)O[C@H]2C[C@@]3(O)[C@@H](OC(=O)c4ccccc4)[C@@H]4[C@]5(OC(C)=O)CO[C@@H]5C[C@H](O)[C@@]4(C)C(=O)[C@H](OC(C)=O)C(=C2C)C3(C)C)[C@@H](NC(=O)c2ccccc2)c2ccccc2)O1
inactive: SK-MEL-2 melanoma 73.9% | EKVX NSCLC 74.5% | SN12C renal 46.5% | UO-31 renal 100% | TK-10 renal 102% | ACHN renal 87.6% | CAKI-1 renal 77.1% | A498 renal 50.2% | CCRF-CEM leukemia 26.7% | MOLT-4 leukemia 43.3% | SR leukemia 25.8% | RPMI-8226 leukemia 16% | OVCAR-8 ovarian 52.7% | OVCAR-5 ovarian 38.4% | OVCAR-4 ovarian 60.7% | SK-OV-3 ovarian 66.2% | IGROV1 ovarian 48.1% | OVCAR-3 ovarian 15.7% | HS 578T breast 43.7% | NCI/ADR-RES ovarian 106%

COc1ccc(Cc2cnc(NC(=O)c3sc4ccccc4c3Cl)s2)cc1
active: SR leukemia 9.94% | OVCAR-3 ovarian -8.48% | HS 578T breast 8.78% | NCI/ADR-RES ovarian 6.4%
inactive: SK-MEL-2 melanoma 43.9% | EKVX NSCLC 40.8% | SN12C renal 28.7% | UO-31 renal 48.4% | TK-10 renal 63.1% | ACHN renal 41.3% | CAKI-1 renal 41.9% | A498 renal 21.3% | CCRF-CEM leukemia 21% | MOLT-4 leukemia 14.8% | RPMI-8226 leukemia 28.3% | OVCAR-8 ovarian 18.7% | OVCAR-5 ovarian 48.4% | OVCAR-4 ovarian 60.5% | SK-OV-3 ovarian 33.9% | IGROV1 ovarian 25.9%

COC1=CC(c2ccc[nH]2)=N/C1=C\c1[nH]c(C)c(CC(=O)OCc2ccccc2)c1C
inactive: OVCAR-4 ovarian 10.5% | SK-OV-3 ovarian 11%
active: SK-MEL-2 melanoma -38.6% | EKVX NSCLC 5.59% | SN12C renal 6.3% | UO-31 renal -69% | TK-10 renal 4.1% | ACHN renal -9.81% | CAKI-1 renal 0.261% | A498 renal -11.9% | CCRF-CEM leukemia 4.82% | MOLT-4 leukemia 2.34% | SR leukemia -25.5% | RPMI-8226 leukemia -41.1% | OVCAR-8 ovarian 9.46% | OVCAR-5 ovarian 9.74% | IGROV1 ovarian -3.67% | OVCAR-3 ovarian -49.5% | HS 578T breast -6.47% | NCI/ADR-RES ovarian 1.3%

NS(=O)(=O)c1ccc(N/C=C/C(=O)c2cc3ccccc3oc2=O)cc1
inactive: SK-MEL-2 melanoma 109% | EKVX NSCLC 84% | SN12C renal 96% | UO-31 renal 62.4% | TK-10 renal 125% | ACHN renal 99.7% | CAKI-1 renal 80.1% | A498 renal 111% | CCRF-CEM leukemia 108% | MOLT-4 leukemia 103% | SR leukemia 78.1% | RPMI-8226 leukemia 98.4% | OVCAR-8 ovarian 104% | OVCAR-5 ovarian 106% | OVCAR-4 ovarian 87.5% | SK-OV-3 ovarian 83.4% | IGROV1 ovarian 91.5% | OVCAR-3 ovarian 101% | HS 578T breast 92.4% | NCI/ADR-RES ovarian 97.8%

CCOC(=O)n1cc(-c2nonc2-c2cn(C)c3ccccc23)c2ccccc21
inactive: SK-MEL-2 melanoma 37.3% | EKVX NSCLC 55.7% | SN12C renal 45.1% | UO-31 renal 42.9% | TK-10 renal 63.2% | ACHN renal 43.2% | CAKI-1 renal 29.4% | A498 renal 15.2% | CCRF-CEM leukemia 21.6% | MOLT-4 leukemia 23.2% | SR leukemia 19.7% | RPMI-8226 leukemia 38.9% | OVCAR-8 ovarian 51.6% | OVCAR-5 ovarian 55.6% | OVCAR-4 ovarian 59.9% | SK-OV-3 ovarian 45% | IGROV1 ovarian 46.8% | OVCAR-3 ovarian 25.1% | HS 578T breast 29.3% | NCI/ADR-RES ovarian 15.2%

— PubChem BioAssay (NCI)
